Rows were chosen to be rich in hits. Some 10% of all compounds tested hit in one or more screens of this group.
ROMK mod: modulators of human ROMK potassium channel; 2% of 130,000 active; B-score at 10 µM; Tet-inducible ROMK, thallium flux fluorescence; actives lie on both sides;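 active = signal ratio slope over the read window, or its plate-corrected B-score, at least 3 SD from the plate mean, either direction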;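 also: B-score of the F/F0 ratio slope over 7 to 12 s after thallium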
p97 ATPase inh: blocks human p97 ATPase activity; recombinant p97 ATPase, Kinase-Glo ATP luminescence, 3 h; 0.42% of 220,000 active; inhibition, % at 8 µM; P55072; in the data active = inhibition above about 15%;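 also: 0% = DMSO vehicle and 100% = wells lacking enzyme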
Target sequence (P55072 whole entry, looked up): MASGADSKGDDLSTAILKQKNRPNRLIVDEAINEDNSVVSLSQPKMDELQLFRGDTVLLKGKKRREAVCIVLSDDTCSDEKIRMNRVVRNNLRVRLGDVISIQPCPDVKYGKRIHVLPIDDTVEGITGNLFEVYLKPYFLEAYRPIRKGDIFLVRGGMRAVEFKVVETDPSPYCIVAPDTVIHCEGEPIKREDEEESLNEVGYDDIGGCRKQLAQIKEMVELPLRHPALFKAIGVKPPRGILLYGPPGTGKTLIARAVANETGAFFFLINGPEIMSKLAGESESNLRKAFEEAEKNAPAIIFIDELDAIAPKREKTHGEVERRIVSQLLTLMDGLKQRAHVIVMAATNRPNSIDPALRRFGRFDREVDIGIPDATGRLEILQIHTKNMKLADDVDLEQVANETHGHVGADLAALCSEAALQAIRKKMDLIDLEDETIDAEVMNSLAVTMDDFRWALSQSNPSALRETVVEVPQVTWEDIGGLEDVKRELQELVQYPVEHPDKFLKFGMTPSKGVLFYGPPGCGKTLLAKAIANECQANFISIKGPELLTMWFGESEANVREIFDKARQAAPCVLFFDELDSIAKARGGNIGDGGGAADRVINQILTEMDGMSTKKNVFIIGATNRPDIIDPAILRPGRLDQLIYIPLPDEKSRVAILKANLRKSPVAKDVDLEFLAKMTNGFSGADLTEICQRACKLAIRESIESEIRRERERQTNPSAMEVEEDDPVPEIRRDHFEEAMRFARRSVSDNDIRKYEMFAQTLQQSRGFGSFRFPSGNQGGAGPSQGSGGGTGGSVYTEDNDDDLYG
HCT116 PTEN-null: growth suppressors of cells with PTEN tumor suppressor deletion; viability, % at 10 µM; 1.2% of 140,000 active; AID 827; HCT116 PTEN-null viability, CellTiter-Glo, 60 h; active compounds read low;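 active = viability at or below a set limit, 4 SD under the median of all tested compounds, cut at about 3.7% in these data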;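 also: PTEN knockout HCT116 line with beta catenin targeted HCT116 as companion control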
Insulin prom inh: TRM-6 insulin promoter activity inhibition. TRM-6 cells (human fetal islet line), insulin promoter-eGFP reporter, imaging; reporter expression induced with tamoxifen. inhibition, % at 2 µM. 0.9% of 130,000 active. AID 1273;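 active = inhibition above the mean plus 3 SD, with well images judged a real hit on visual review, cut at about 60% in these data, passing the limit was not always enough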
Lmaj promast: inhibitors of Leishmania major promastigote growth; Leishmania major promastigotes, resazurin fluorescence viability; inhibition, % at 10 µM; 9% of 200,000 active; AID 1063; in the data active = inhibition above about 50%;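 also: promastigotes grown with compound for 44 hours at 28 °C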
HCT116 bCat-KO: beta-catenin-lacking colon tumor cell growth suppression; 1.5% of 140,000 active; viability, % at 10 µM; HCT116 beta-catenin knockout viability, CellTiter-Glo, 60 h; active compounds read low;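 active = viability at or under a set limit, the compound median less 4 SD, cut at about 6% in these data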;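 also: 0% = Hyamine 1622 control at 20 µM and 100% = untreated cell control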
The depositor's hits bear a star; i = inactive; . = no result shown.

SMILES	ROMK mod	p97 ATPase inh	HCT116 PTEN-null	Insulin prom inh	Lmaj promast	HCT116 bCat-KO
COc1ccc(OC)c(CC(NC(C)=O)C(=O)NC2CCN(c3nc(OC)nc(OC)n3)CC2)c1 (stereo unspecified)	-0.455	0.3	.	.	2.5	.
COc1cccc(NC(=O)c2ncn[nH]2)c1	-0.361	0.4	106.9	45.0	5.7	95.0
CC(=O)c1cccc(NC(=O)COC(=O)[C@@H](NC(=O)OCc2ccccc2)C(C)C)c1	.	0.0	105.4	.	-5.6	96.4
CN(Cc1cn(C)nc1-c1cccc(Cl)c1)Cc1nccn1C	.	7.0	.	.	.	.
O=C(Cn1cnc2ccccc21)N/N=C/C(Br)=C/c1ccccc1	.	1.6	47.9	.	1.3	47.4
O=C(NCc1ccncc1)C(=O)NCC(c1ccco1)N1CCN(c2ccccc2F)CC1 (stereo unspecified)	0.293	4.4	95.1	-37.9	51.7*	100.0
O=C(CSc1ccccc1)Nc1ccc(S(=O)(=O)NCC2CCCO2)cc1 (stereo unspecified)	.	1.6	104.0	18.2	-1.5	95.1
Cc1cccn2c(=O)c3cc(C(N)=S)c(=N)n(CCCOC(C)C)c3nc12	-0.508	0.7	29.3	.	87.1*	30.9
COc1ccc(-c2[nH]c(-c3ccc(C(=O)O)cc3)nc2-c2ccccc2)cc1	.	1.0	98.5	6.7	-3.8	117.4
COc1ccc(C(=O)Cn2c(NCCO)nc3ccccc32)cc1	0.587	0.7	.	-7.7	0.7	.
Cc1ccc(S(=O)(=O)NCc2ccc(/C=C(/C#N)C(=O)NCc3ccccc3)o2)cc1	.	3.0	82.8	-30.0	70.4*	83.1
O=S(=O)(C/C(=C/CO)S(=O)(=O)c1ccccc1)c1ccccc1	-8.17*	7.2	105.4	.	54.9*	96.0
CCC(=O)Nc1cc(-c2nn(C)c(=O)c3ccccc23)ccc1OC	.	3.6	100.7	16.0	8.0	95.4
CCC(C)NS(=O)(=O)c1ccc(NC(=O)C(Sc2ccccc2)c2ccccc2)cc1 (stereo unspecified)	0.455	7.0	23.1	38.2	68.2*	35.7
Cc1cc(C)n(C(C[N+](=O)[O-])c2ccc(Cl)cc2)n1 (stereo unspecified)	-2.78	-0.5	36.1	14.3	100.3*	38.9
CCOC(=O)C1CCCCN1Cc1ccc(OC)c(OC)c1 (stereo unspecified)	0.848	3.0	.	.	.	.
COc1ccc2c(c1)[nH]c1c(N3CCN(Cc4ccc5c(c4)OCO5)CC3)ncnc12	-1.71	6.6	10.3	-66.7	78.3*	8.1
O=C(Nc1cccc(Cl)c1)c1ccc(NCCCN2CCOCC2)c([N+](=O)[O-])c1	.	-6.3	81.3	27.6	99.2*	76.0
CC1Cc2ccccc2N1C(=O)CSc1nc2c(c(=O)n(C)c(=O)n2C)n1Cc1ccccc1 (stereo unspecified)	.	-1.6	64.5	.	63.5*	55.1
NC(=S)N/N=C/c1ccc(-c2ccc([N+](=O)[O-])cc2)o1	-0.387	9.3	.	.	13.4	.
COc1cc(CNCCO)cc(Cl)c1OCc1ccccc1Cl	.	4.5	.	.	98.8*	.
CCCn1c(NCc2ccccc2NS(=O)(=O)c2ccc(C)cc2)nc2ccccc21	0.541	6.5	44.4	-10.8	95.7*	69.4
CN(C)c1ccc(NS(=O)(=O)c2cc(Cl)ccc2Cl)cc1	-0.245	0.1	79.6	10.8	63.6*	79.7
Cc1noc(C)c1COc1ccc(C(=O)OCC(=O)Nc2c(C)n(C)n(-c3ccccc3)c2=O)cc1	-0.122	-4.7	.	.	-1.2	.
COc1ccc(-n2cnnc2SCC(=O)NC2CCCc3ccccc32)cc1 (stereo unspecified)	.	4.6	100.0	24.7	68.5*	90.0
SMILES	ROMK mod	p97 ATPase inh	HCT116 PTEN-null	Insulin prom inh	Lmaj promast	HCT116 bCat-KO
COc1ccccc1N(C)S(=O)(=O)c1ccc(C(=O)NC2=NCCS2)cc1	.	-1.9	108.0	-58.6	95.9*	97.8
CCSc1nnc(NC(=O)C2CC(=O)N(Cc3ccccc3)C2)s1 (stereo unspecified)	-0.304	-0.7	.	.	-1.7	.
Cc1ccc(-n2c(-c3ccccc3)c[n+]3c2CCC3)cc1	0.0562	8.1	.	14.3	97.6*	.
O=C(NCCc1ccccc1)NC1CCCCC1	.	7.0	103.7	80.0*	-5.5	98.0
CCOC(=O)CSc1n[nH]c(NC(=O)NC(C)C)n1	0.974	2.5	.	.	-4.2	.
CCOC(=O)C1(Cc2ccccc2C(F)(F)F)CCN(C(C)CCn2cccn2)CC1 (stereo unspecified)	.	1.3	.	-50.0	49.0	.
CC(C)N(C)NC(=S)Nc1ccccc1	0.1	-1.4	99.1	45.5	62.5*	102.3
COc1ccc(CC(=O)Nc2cc(C)ccn2)cc1	0.0442	-0.7	81.5	-35.5	-1.9	88.4
COc1ccc(OC)c(NC(=O)CCc2c[nH]c3ccccc23)c1	-0.0415	4.2	.	-77.8	8.0	.
CCN1CCN(CCOc2cccc(Cl)c2Cl)CC1	-1.02	3.5	.	.	85.8*	.
O=C(CSCc1cccc(Cl)c1)N1CCN(Cc2ccc3c(c2)OCO3)CC1	-1.17	-0.7	100.6	-70.0	91.1*	99.3
CCN1C(=O)CC(NCc2ccc(S(N)(=O)=O)cc2)C1=O (stereo unspecified)	.	4.5	.	.	.	.
c1ccc(CN2CCN(c3nc(-c4ccccn4)nc4ccccc34)CC2)cc1	-1.13	-6.8	13.5	.	100.3*	32.6
C[n+]1ccc(/C=C/c2ccc(Br)cc2)cc1	.	-1.6	70.7	9.8	86.0*	69.3
COc1ccccc1N1CCN(CC(O)COc2cccc3ccccc23)CC1 (stereo unspecified)	.	0.0	49.0	9.5	5.1	47.4
CSc1cccc(CN2CCN(CCC(C)C)C(CCO)C2)c1 (stereo unspecified)	-0.669	0.1	.	.	78.5*	.
O=C(Nc1nc(N2C(=O)c3ccccc3C2=O)n(-c2ccccc2)n1)c1ccccc1	1.31	2.0	94.2	11.1	-7.3	99.2
c1ccc(CN2CCN(c3nc(-c4ccccc4)nc4ccccc34)CC2)cc1	.	-2.7	81.6	-7.1	68.4*	74.1
COC(=O)/C(C#N)=C(/Nc1ccc(F)c(Cl)c1)C(F)(F)F	.	-1.0	.	.	.	.
CCN(CC)S(=O)(=O)c1ccc2nc(SC)sc2c1	.	-4.2	89.9	78.6*	4.5	89.0
COc1ccc(C[C@H]2CN3C(=NC[C@H]3Cc3ccccc3)N2CCNC(=O)CCC2CCCCC2)cc1	.	-1.9	.	.	76.3*	.
COc1ccc(S(=O)(=O)N[C@@H](C)C(=O)OCC(=O)Nc2cc3oc4ccccc4c3cc2OC)cc1	0.0232	5.5	75.5	2.0	33.6	72.9
Cc1ccc(NC(=O)/C=C\C(=O)NCC(=O)O)cc1	-0.195	3.3	.	52.9	7.6	.
Cc1cncn1CCc1nc2c3ccccc3nc(SCC(=O)Nc3cccc(Cl)c3)n2n1	-1.68	-5.1	1.0*	.	100.4*	5.3*
CCC(C)(C)NC(=O)C(c1ccc(OC)cc1)N(Cc1cccs1)C(=O)CCC(=O)Nc1cc(C)on1 (stereo unspecified)	.	-1.9	68.5	i	97.4*	70.8
CC(=O)c1ccc(Nc2ccc(-c3ccccc3F)nn2)cc1	-0.0895	1.9	.	27.8	0.9	.
CN(c1ccccc1)S(=O)(=O)c1ccc(NC(=O)c2ccco2)cc1	-0.134	0.7	.	-22.2	26.1	.
CCC(=O)c1ccc(OCCN2CCOCC2)cc1	0.909	2.0	95.7	37.5	-3.8	87.9
CN(C)C(=S)SCC(=O)NC(=O)NC(C)(C)C	0.147	1.5	.	.	2.1	.

Screens deposited in PubChem BioAssay by several laboratories.
